Measured values published in the supplement of paper PMC9694430.

Columns and labels:
Assay in all cases: thermal shift delta Tm vs DMSO control; higher = stronger stabilization (binding)
Details in all cases: 12.5 µM; protein concentration 2 µM
LOC_OS04G57630-cb004 = tested on: LOC_OS04G57630-cb004
How it was run: (§1)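 Rice kinase domain constructs, made in E. coli and purified, were placed in 96-well plates at 2 μM in 19.5 μl of 100 mM potassium phosphate pH 7.5, 150 mM NaCl, 10% glycerol and 5 × SYPRO Orange, with compound in DMSO. A temperature ramp from 25°C to 95°C at 0.05°C/s was used for differential scanning fluorimetry. The melting temperature shift is a triplicate mean compared with DMSO-only protein, derived from Boltzmann fits.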

LOC_OS05G07850-cb002 = tested on: LOC_OS05G07850-cb002
How it was run: as §1

LOC_OS05G16824-cb004 = tested on: LOC_OS05G16824-cb004
How it was run: as §1

LOC_OS05G28520-cb001 = tested on: LOC_OS05G28520-cb001
How it was run: as §1

LOC_OS05G30820-cb001 = tested on: LOC_OS05G30820-cb001
How it was run: as §1

LOC_OS05G43570-cb004 = tested on: LOC_OS05G43570-cb004
How it was run: as §1

LOC_OS06G16330-cb003 = tested on: LOC_OS06G16330-cb003
LOC_OS06G16330-cb003, sequence (as listed by the source): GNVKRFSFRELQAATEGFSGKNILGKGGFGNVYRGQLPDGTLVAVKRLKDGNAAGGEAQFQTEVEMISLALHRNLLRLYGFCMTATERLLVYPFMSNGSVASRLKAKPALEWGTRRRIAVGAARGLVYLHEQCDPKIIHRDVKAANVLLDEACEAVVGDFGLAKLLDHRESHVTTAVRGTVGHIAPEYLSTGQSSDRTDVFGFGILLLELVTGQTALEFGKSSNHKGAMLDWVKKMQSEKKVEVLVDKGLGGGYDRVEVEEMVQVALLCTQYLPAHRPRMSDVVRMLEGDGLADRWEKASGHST
How it was run: as §1

LOC_OS06G22820-cb001 = tested on: T1, LOC_OS06G22820-cb001
T1 sequence (whole entry): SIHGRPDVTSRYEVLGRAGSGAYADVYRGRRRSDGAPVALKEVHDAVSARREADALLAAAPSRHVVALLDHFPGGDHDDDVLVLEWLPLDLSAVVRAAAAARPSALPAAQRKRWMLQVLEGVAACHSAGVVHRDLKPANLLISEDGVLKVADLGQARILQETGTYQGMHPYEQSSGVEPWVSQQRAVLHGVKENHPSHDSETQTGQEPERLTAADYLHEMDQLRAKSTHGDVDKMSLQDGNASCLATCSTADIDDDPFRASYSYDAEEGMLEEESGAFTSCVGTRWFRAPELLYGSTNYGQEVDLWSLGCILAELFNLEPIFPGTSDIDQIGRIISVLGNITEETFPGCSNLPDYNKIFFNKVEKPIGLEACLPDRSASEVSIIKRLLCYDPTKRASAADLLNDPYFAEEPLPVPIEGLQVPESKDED
How it was run: as §1

LOC_OS07G06570-cb004 = tested on: LOC_OS07G06570-cb004
How it was run: as §1

LOC_OS07G07230-cb001 = tested on: LOC_OS07G07230-cb001
How it was run: as §1
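Further: purified Escherichia coli-expressed rice kinase domain construct.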

Row | SMILES | thermal shift delta Tm (LOC_OS04G57630-cb004) | thermal shift delta Tm (LOC_OS05G07850-cb002) | thermal shift delta Tm (LOC_OS05G16824-cb004) | thermal shift delta Tm (LOC_OS05G28520-cb001) | thermal shift delta Tm (LOC_OS05G30820-cb001) | thermal shift delta Tm (LOC_OS05G43570-cb004) | thermal shift delta Tm (LOC_OS06G16330-cb003) | thermal shift delta Tm (LOC_OS06G22820-cb001) | thermal shift delta Tm (LOC_OS07G06570-cb004) | thermal shift delta Tm (LOC_OS07G07230-cb001)
1 | COc1ccc(-c2ccc3c(N4CCOCC4)nc(N4C[C@@H](C)O[C@@H](C)C4)nc3n2)cc1CO | -0.55 °C | -0.78 °C | -3.16 °C | 0 °C | 0.48 °C | 0.2 °C | -0.25 °C | 0.14 °C | 0.51 °C | 0.35 °C
2 | Oc1cc(CNC(=S)/C=C/c2cc(O)c(O)c(Br)c2)cc(O)c1O | 0.49 °C | -1.85 °C | -0.73 °C | 0.47 °C | 0.99 °C | 1.46 °C | 0.61 °C | 2.08 °C | 3.05 °C | 0.45 °C
3 | CCCNC(=O)c1cn2ncnc(Nc3cc(C(=O)NC4CC4)ccc3C)c2c1C | 0.07 °C | 0.14 °C | -4.13 °C | 0.31 °C | 0.52 °C | 0.2 °C | -0.22 °C | 0.62 °C | 1.15 °C | 0.61 °C
4 | Cc1cc(NC(=O)c2cccc(NC(=O)/C=C/CN(C)C)c2)ccc1Nc1nccc(-c2cccnc2)n1 | 7.66 °C | 2.7 °C | 1.96 °C | 1.08 °C | 0.57 °C | 0.56 °C | 2.18 °C | 1.05 °C | 1.56 °C | -0.14 °C
5 | O=C(O)c1ccc2c3c1cccc3c(=O)n1c3ccccc3nc21 | 0.77 °C | 7.31 °C | 1.51 °C | 0.41 °C | 0.73 °C | 0.15 °C | 4.49 °C | 0.29 °C | 0.54 °C | 1.19 °C
6 | CN1CCN(c2ccc(Nc3cc(-c4cccc(-n5ccc6cc(C7CC7)cc(F)c6c5=O)c4CO)cn(C)c3=O)nc2)CC1 | 0.45 °C | 2.96 °C | 0.67 °C | 0.6 °C | 0.63 °C | 0.46 °C | 0.74 °C | 0.59 °C | 1.21 °C | 0.61 °C
7 | CCN(CC)CCNC(=O)c1c(C)[nH]c(/C=C2\C(=O)Nc3ccc(F)cc32)c1C [Sunitinib] | 4.01 °C | 8.4 °C | 12.1 °C | 2.16 °C | 0.86 °C | 0.55 °C | 8.31 °C | 0.22 °C | 0.72 °C | 0.24 °C
8 | O=C(O)c1ccc2c(c1)nc(Nc1cccc(Cl)c1)c1ccncc12 [Silmitasertib (CX-4945)] | 0.56 °C | 8.41 °C | 3.01 °C | 0.57 °C | 0.68 °C | 0.46 °C | 3.05 °C | 0.65 °C | 1.59 °C | 0.82 °C
9 | COc1cc(OC)cc(-c2cc3cnc(N)nc3nc2NC(=O)NC(C)(C)C)c1 | 0.07 °C | 1.66 °C | -1.45 °C | -0.04 °C | 0.11 °C | 0.05 °C | -0.44 °C | 0.29 °C | 1.06 °C | 1 °C
10 | O=C1NCCc2[nH]c(-c3ccncc3)cc21 | 0.34 °C | 4.2 °C | -2.22 °C | 0.25 °C | 0.53 °C | 0.46 °C | 1.3 °C | 0.55 °C | 0.4 °C | 0.42 °C
11 | Cc1c(CN2CCN(C(=O)[C@H](C)O)CC2)sc2c(N3CCOCC3)nc(-c3cnc(N)nc3)nc12 [Apitolisib (GDC-0980, RG7422)] | 0.67 °C | 2.89 °C | 1.9 °C | 0.57 °C | 0.58 °C | 1.24 °C | 0.88 °C | 0.56 °C | 0.61 °C | -0.1 °C
12 | O=c1cc(N2CCOCC2)oc2c(-c3cccc4c3sc3ccccc34)cccc12 | -0.76 °C | 0.31 °C | -2.7 °C | 0.25 °C | 0.1 °C | -0.66 °C | -1.48 °C | 0.17 °C | 0.25 °C | -0.42 °C
13 | O=c1[nH]nc(Sc2ncc([N+](=O)[O-])s2)n1-c1ccc2c(c1)OCCO2 | -1.46 °C | -1.46 °C | -2.53 °C | 0.59 °C | 0.64 °C | 0.84 °C | -0.58 °C | 0.5 °C | 3.84 °C | 0.07 °C
14 | CC(C)CC(NC(=O)C(Cc1ccccc1)NC(=O)C(CCC(N)=O)NC(=O)C(Cc1ccc(O)cc1)NC(=O)C(C)NC(=O)CNC(=O)C(CCCCN)NC(=O)C(Cc1c[nH]c2ccccc12)NC(=O)C(NC(=O)C(Cc1c[nH]c2ccccc12)NC(=O)C(CCCCN)NC(=O)CNC(=O)C(CC(N)=O)NC(=O)C(CCC(=O)O)NC(=O)C(Cc1c[nH]c2ccccc12)NC(=O)C(NC(=O)C(Cc1c[nH]c2ccccc12)NC(=O)C(CO)NC(=O)CNC(=O)C1CCCN1C(=O)C(Cc1c[nH]c2ccccc12)NC(=O)C(CCC(N)=O)NC(=O)C(Cc1ccccc1)NC(=O)CNC(=O)C(N)Cc1c[nH]cn1)C(C)O)C(C)O)C(=O)NC(CCCCN)C(=O)NCC(=O)NCC(=O)NCC(=O)NCC(=O)NC(CO)C(=O)NC(CCCNC(=N)N)C(=O)NC(CCCNC(=N)N)C(=O)NC(CCCNC(=N)N)C(=O)NC(CCCNC(=N)N)C(=O)NC(CCCNC(=N)N)C(=O)NC(CCCNC(=N)N)C(=O)NC(CCCNC(=N)N)C(=O)NC(CCCNC(=N)N)C(=O)NC(CCCNC(=N)N)C(=O)O (stereo not given) | 0.42 °C | 3.56 °C | 2.71 °C | 0.07 °C | 0.42 °C | 1.33 °C | 0.39 °C | 1.2 °C | 0.27 °C | 0.04 °C
15 | CC[C@@H]1C(=O)N(C)c2cnc(Nc3ccc(C(=O)N[C@H]4CC[C@H](N5CCN(CC6CC6)CC5)CC4)cc3OC)nc2N1C(C)C [Volasertib (BI 6727)] | 0.28 °C | 1.33 °C | 2.5 °C | -0.32 °C | 0.58 °C | 0.4 °C | 0.46 °C | 0.34 °C | 0.62 °C | -0.12 °C
16 | CNC(=O)Nc1ccc(-c2nc(N3CC4CCC(C3)O4)c3cnn(C4CCC5(CC4)OCCO5)c3n2)cc1 | 0.62 °C | 0.66 °C | -1.09 °C | 0.58 °C | 0.69 °C | 0.65 °C | -0.11 °C | 0.61 °C | 0.67 °C | 0.15 °C
17 | Cn1cnc2c(F)c(Nc3ccc(Br)cc3F)c(C(=O)NOCCO)cc21 | 0.45 °C | 1.86 °C | -1.71 °C | 0.55 °C | 0.44 °C | 0.51 °C | -0.03 °C | 0.61 °C | 1.32 °C | -0.18 °C
18 | CCS(=O)(=O)N1CCN(c2ccc(Nc3ncc(C(N)=O)c(NC4CC4)n3)cc2)CC1 | 1.82 °C | 9.2 °C | 11.7 °C | 0.7 °C | 3.56 °C | 2.04 °C | 5.15 °C | 0.57 °C | 1.36 °C | 1.17 °C
19 | CCS(=O)(=O)N1CC(CC#N)(n2cc(-c3ncnc4[nH]ccc34)cn2)C1 | -0.03 °C | 4.2 °C | -0.69 °C | 0.54 °C | 0.72 °C | 0.88 °C | 2.6 °C | 0.77 °C | 1.1 °C | 0.82 °C
